Bioassay records (PubChem)
Hits are enriched below; roughly 2.6% of the tested compounds scored in any of these assays.
AI-2 QS modul – modulators of Vibrio harveyi AI-2 quorum sensing system; 300,000 tested, 0.4% active; activity change, % at 7.5 µM; Vibrio harveyi JMH597 AI-2 luminescence/OD600 ratio, 9 h; active compounds read low; strain lacks LuxN and CqsS sensors; 0 = neutral-control median; in the data active = activity change below about -75%, passing the limit was not always enough;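 also: luminescence divided by OD600 gain over 9 h not by final OD600 alone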
ABCB6 inh 2 – human ABCB6 transporter inhibition. 360,000 tested, 0.19% active. fluorescence ratio to DMSO, % at 10 µM. K562-ABCB6 porphyrin accumulation, flow cytometry, 1 h; active compounds read low. Q9NP58;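 active = fluorescence ratio to DMSO below 75%, the collection mean minus 3 SD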;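 also: signal is porphyrin accumulated inside mitochondria; 100% equals median channel fluorescence of DMSO control wells; lower ratio means ABCB6 inhibition with less porphyrin fluorescence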
PHOSPHO1 block – inhibitors of human PHOSPHO1 phosphatase | inhibition, % at 13.3 µM | recombinant PHOSPHO1, absorbance phosphatase assay | Q8TCT1 | 290,000 tested, 1.1% active; in the data active = inhibition above about 60%
PABP1 MLLE inh – blocks PAM2 peptide binding to the PABP1 MLLE domain; P11940; GST-MLLE / FITC-PAM2 fluorescence polarization; inhibition, % at 20 µM; 360,000 tested, 0.36% active; in the data active = inhibition above about 35%, passing the limit was not always enough;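 also: plate controls were DMSO wells with GST-MLLE for no effect and wells lacking GST-MLLE protein for full effect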
Target sequence (P11940 whole entry, looked up, the tested form may be a part): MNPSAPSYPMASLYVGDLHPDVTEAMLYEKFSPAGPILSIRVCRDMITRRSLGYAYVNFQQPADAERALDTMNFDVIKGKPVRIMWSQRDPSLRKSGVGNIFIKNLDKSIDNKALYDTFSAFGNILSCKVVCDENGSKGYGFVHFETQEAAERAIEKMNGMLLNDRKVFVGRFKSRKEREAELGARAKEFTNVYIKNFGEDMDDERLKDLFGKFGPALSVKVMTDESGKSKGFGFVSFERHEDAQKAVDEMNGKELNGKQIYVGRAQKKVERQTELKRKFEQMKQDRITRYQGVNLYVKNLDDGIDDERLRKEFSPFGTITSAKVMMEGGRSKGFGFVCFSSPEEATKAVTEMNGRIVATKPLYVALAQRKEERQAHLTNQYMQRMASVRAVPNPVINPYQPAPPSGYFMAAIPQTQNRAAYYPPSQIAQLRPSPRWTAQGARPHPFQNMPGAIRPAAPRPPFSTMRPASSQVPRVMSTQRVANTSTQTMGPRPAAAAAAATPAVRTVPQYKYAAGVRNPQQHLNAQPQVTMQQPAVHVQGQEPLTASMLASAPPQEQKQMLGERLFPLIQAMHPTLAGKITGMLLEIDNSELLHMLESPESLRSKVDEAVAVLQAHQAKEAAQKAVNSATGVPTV
PABP FP inh – blocks human PABP binding to poly(A) RNA | fluorescence polarization | AID 2014 | 290,000 tested, 1% active | P11940 | calls only at 35 µM;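 also: calls also rest on retests at 20 µM and on dose response follow-up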
eIF4H FP inh – inhibitors of RNA binding by human eIF4H; Q15056; eIF4H fluorescence polarization binding assay; inhibition, % at 35 µM; 290,000 tested, 0.94% active; AID 2012;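 also: calls also rest on retests at 20 µM and on dose response follow-up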
Numbers without * were called inactive. Unless noted, no rule for the calls is given here.

Results for CCN(CCCNC(=O)CN(C)S(=O)(=O)c1cccc2nsnc12)c1cccc(C)c1 ?
AI-2 QS modul: 8; ABCB6 inh 2: 97; PHOSPHO1 block: 24; PABP1 MLLE inh: 4; PABP FP inh: inactive; eIF4H FP inh: -1

What do the screens show for `CC(C)(C)CC(=O)Nc1ccc(-c2nnc3n2CCCCC3)cc1`?
AI-2 QS modul: 13; ABCB6 inh 2: 96; PHOSPHO1 block: -11; PABP1 MLLE inh: 3; PABP FP inh: active; eIF4H FP inh: 78*

Results for COc1ccc(NC(=O)C2(C)Cc3c(-c4cccc(C(N)=O)c4)ccnc3O2)cc1OC (stereo not given) ?
ABCB6 inh 2: 103; PABP1 MLLE inh: 12

How did COC(=O)/C=c1/s/c(=C(/C#N)C(=O)NCc2ccccc2)n(-c2ccccc2)c1=O do in these assays?
AI-2 QS modul: 9; ABCB6 inh 2: 98; PHOSPHO1 block: 15; PABP1 MLLE inh: -40; PABP FP inh: active; eIF4H FP inh: 111*

How did Cc1c(NC(=O)Nc2cccc(Cl)c2)c(=O)n(-c2ccccc2)n1C do in these assays?
AI-2 QS modul: 18; ABCB6 inh 2: 96; PHOSPHO1 block: -31; PABP1 MLLE inh: -8; PABP FP inh: inactive; eIF4H FP inh: 0

What do the screens show for `CC[n+]1c(/C=C/c2ccc(OC(C)=O)c(OC)c2)ccc2ccccc21`?
AI-2 QS modul: 32; ABCB6 inh 2: 124; PHOSPHO1 block: 1; PABP1 MLLE inh: -135; PABP FP inh: inactive; eIF4H FP inh: 4

Results for OC(c1ccc2ccccc2c1)c1ncc(-c2cccc3ccccc23)[nH]1 (stereo not given) ?
ABCB6 inh 2: 92; PABP1 MLLE inh: -4

Results for CCN(c1ccccc1)S(=O)(=O)c1ccc(Oc2ccccc2C(C)=O)nc1 ?
ABCB6 inh 2: 95; PABP1 MLLE inh: -6

Results for CCc1ccccc1NS(=O)(=O)c1ccc2c(c1)NC(=O)CC(=O)N2 ?
AI-2 QS modul: 16; ABCB6 inh 2: 107; PHOSPHO1 block: -1; PABP1 MLLE inh: -4; PABP FP inh: active; eIF4H FP inh: active

Results for CCCc1cc(=O)n2nc(N3CCC(C(=O)N4CCN(c5ccc(OC)cc5)CC4)CC3)sc2n1 ?
AI-2 QS modul: 6; ABCB6 inh 2: 98; PHOSPHO1 block: 64*; PABP1 MLLE inh: 1; PABP FP inh: inactive; eIF4H FP inh: -2

What do the screens show for `COc1c2c(c3c(c1OC)c(=O)c1ccccc1n3C)OCO2`?
ABCB6 inh 2: 101; PABP1 MLLE inh: 55*

Results for COC(=O)c1ccc2cc(C)cc(C)c2n1 ?
ABCB6 inh 2: 104; PABP1 MLLE inh: 10

What do the screens show for `COc1ccc(OC)c(C(O)c2ncc(-c3ccc(C(F)(F)F)cc3)[nH]2)c1` (stereo not given)?
ABCB6 inh 2: 97; PABP1 MLLE inh: 11

What do the screens show for `CCc1nc2c(OCCc3cccc(OC)c3)cccn2c1N(C)C(=O)c1cccs1`?
ABCB6 inh 2: 96; PABP1 MLLE inh: -3

How did Cc1ccc(N2C(=O)CC(Sc3ccccc3C(=O)O)C2=O)c([N+](=O)[O-])c1 (stereo not given) do in these assays?
AI-2 QS modul: 17; ABCB6 inh 2: 98; PHOSPHO1 block: 24; PABP1 MLLE inh: 38*; PABP FP inh: inactive; eIF4H FP inh: 2

How did O=C(O)c1ccc2c(c1)C1C=CCC1C(c1ccncc1)N2 (stereo not given) do in these assays?
AI-2 QS modul: 8; ABCB6 inh 2: 98; PHOSPHO1 block: 15; PABP1 MLLE inh: 6; PABP FP inh: active; eIF4H FP inh: 97*

How did c1ccc(CCc2nn3c(Cn4cnc5ccccc54)nnc3s2)cc1 do in these assays?
AI-2 QS modul: -1; ABCB6 inh 2: 101; PHOSPHO1 block: 69*; PABP1 MLLE inh: 29; PABP FP inh: inactive; eIF4H FP inh: -4

How did Cc1cc(NC(=O)/C=C/c2ccco2)ccc1NC(=O)c1ccccc1 do in these assays?
AI-2 QS modul: 5; ABCB6 inh 2: 100; PHOSPHO1 block: 29; PABP1 MLLE inh: 3; PABP FP inh: inactive; eIF4H FP inh: -8

How did CC(C)CNC(=O)c1cccc2c(-c3cccc(C(N)=O)c3)coc12 do in these assays?
ABCB6 inh 2: 95; PABP1 MLLE inh: 0

Results for COc1cccc(CN2CCNC(=O)C2CC(=O)N(C)CC2CCOCC2)c1OC (stereo not given) ?
ABCB6 inh 2: 105; PHOSPHO1 block: 11; PABP1 MLLE inh: 6; PABP FP inh: inactive; eIF4H FP inh: -4

What do the screens show for `NS(=O)(=O)c1ccc(CCNC(=O)c2ccc(Cl)nc2)cc1`?
AI-2 QS modul: 10; ABCB6 inh 2: 98; PHOSPHO1 block: 31; PABP1 MLLE inh: 0; PABP FP inh: inactive; eIF4H FP inh: -6

What do the screens show for `COC(=O)C1C(O)=C(C(C)=Nc2cccc3ccccc23)C(=O)CC1(C)C` (stereo not given)?
AI-2 QS modul: -1; ABCB6 inh 2: 99; PHOSPHO1 block: -1; PABP1 MLLE inh: 3; PABP FP inh: active; eIF4H FP inh: inconclusive

How did CNc1cccccc1=S do in these assays?
AI-2 QS modul: 20; ABCB6 inh 2: 103; PHOSPHO1 block: 76*; PABP1 MLLE inh: 49*; PABP FP inh: active; eIF4H FP inh: 101*

How did COc1ccc(C(NC(=O)C2CCN(CCCOc3ccccc3)CC2)c2cccs2)cc1 (stereo not given) do in these assays?
ABCB6 inh 2: 99; PABP1 MLLE inh: -10

What do the screens show for `COc1ccc(C(=O)CSc2n[nH]c(-c3ccco3)n2)cc1`?
AI-2 QS modul: 53; ABCB6 inh 2: 96; PHOSPHO1 block: 23; PABP1 MLLE inh: 2; PABP FP inh: active; eIF4H FP inh: 71*

What do the screens show for `CC1=NNC(=O)C1CCC(=O)N/N=C/c1c(Cl)cccc1Cl` (stereo not given)?
AI-2 QS modul: 9; ABCB6 inh 2: 101; PHOSPHO1 block: 65*; PABP1 MLLE inh: -2; PABP FP inh: inactive; eIF4H FP inh: 4

How did COc1ccc(-c2csc(C(O)c3ccc(F)c(F)c3)n2)cc1 (stereo not given) do in these assays?
ABCB6 inh 2: 94; PABP1 MLLE inh: 0

What do the screens show for `Cn1c(=O)ccc2ccccc21`?
ABCB6 inh 2: 101; PABP1 MLLE inh: -11

What do the screens show for `COc1ccc([C@H]2CC(=O)C[C@@H](CCn3cc(-c4ccc(F)cc4)nn3)O2)cc1`?
ABCB6 inh 2: 127

Results for CCc1cccc(NC(=O)CSC2=NS(=O)(=O)c3ccccc32)c1 ?
AI-2 QS modul: 30; ABCB6 inh 2: 93; PHOSPHO1 block: 94*; PABP1 MLLE inh: 35; PABP FP inh: inactive; eIF4H FP inh: 2

Results for CCOc1ccccc1NC(=O)c1ccc2c(=O)n3c(nc2c1)CCCCC3 ?
AI-2 QS modul: 10; ABCB6 inh 2: 100; PHOSPHO1 block: 75*; PABP1 MLLE inh: 0; PABP FP inh: inactive; eIF4H FP inh: -19
